Experimental data taken from PubChem BioAssay AID430 (Sanford-Burnham Center for Chemical Genomics, 2006).
Hit rate of the full screen: of about 63,000 compounds, about 1,100 (1.7%) were called active. This is one part of a sample in which actives are shown more often than they occur. Cut-off read from the data, not from the text of the source: active = cytotoxicity above about 50%; inactive = the rest. Results with a measured potency or affinity are listed apart.

experiment: cytotoxicity in HPDE-C7 cells, cell-based, fluorescence, HTS (AID 430); settings: HPDE-C7 pancreatic duct cells viability, at 10 µM, active compounds read high;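 note: cells exposed to compound for 48 hours before viability readout; 0% = vehicle and 100% = reference cytotoxic drug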

| Compound | cytotoxicity |
| --- | --- |
| Cc1cc(NCCCN)nc(-c2ccccc2O)n1 | 16.4% (inactive) |
| CCOC(=O)C1CCN(Cc2c(O)ccc3ccccc23)CC1 | -5.8% (inactive) |
| C=C(C)COc1ccc(-c2[nH]ncc2Oc2ccccc2OCC)c(O)c1 | 86% (active) |
| CC(=O)C1=C(C)NC(SCC(=O)c2cc(Cl)ccc2Cl)=C(C#N)C1c1ccco1 (stereo not given) | 53% (active) |
| COc1ccc(S(=O)(=O)N(CC(=O)NCCCN(C)C)c2ccc(C)cc2)cc1OC | 1% (inactive) |
| COC(=O)c1cc2c(cc1Cl)SC(=NCCCN1CCOCC1)NS2(=O)=O | -1.2% (inactive) |
| COCc1cc(CN2CCCC2)c(O)c2ncccc12 | -11.9% (inactive) |
| CCC(CC)C(=O)Nc1cccc(C(=O)NCc2ccco2)c1 | -24.1% (inactive) |
| Cc1ccccc1Cc1c(C)nc2nc(SCC(=O)NCc3ccco3)nn2c1C | 12% (inactive) |
| O=C(CC1c2ccccc2Oc2ccccc21)NCc1ccco1 | -3.4% (inactive) |
| N=c1c2c(n(Cc3ccc(Cl)c(Cl)c3)c3c1CCC3)CCCC2 | 63.8% (active) |
| CCc1nc(N2CCN(C(=O)c3ccco3)CC2)c2oc3ccccc3c2n1 | 22.2% (inactive) |
| COC(=O)c1c(NC(=O)CN2CCCC(C)C2)c2c(C)cccc2n1C (stereo not given) | -3.9% (inactive) |
| COc1ccc(-c2nc3ccccc3s2)cc1O | -5.7% (inactive) |
| Cc1cc(=O)[nH]c(-n2nc(C)cc2C)n1 | -1.2% (inactive) |
| O=C1c2ccccc2NC(c2ccc(F)cc2)N1Cc1ccco1 (stereo not given) | 1.1% (inactive) |
| O=C(Nc1ccc(CN2CCCCC2)cc1)c1ccc(Br)o1 | -14.9% (inactive) |
| COC(=O)c1ccc(NC(=O)C2CCCN2S(=O)(=O)c2ccc(F)cc2)cc1 (stereo not given) | 2.5% (inactive) |
| CC(=O)OC[C@H]1O[C@@H](n2ccc(=O)[nH]c2=S)C(OC(C)=O)C1OC(C)=O (stereo not given in full) | -1% (inactive) |
| CCCSc1nc(C)cc(=O)[nH]1 | 1.4% (inactive) |

| Compound | cytotoxicity |
| --- | --- |
| O=C(NCC(c1cccnc1)N1CCOCC1)c1cccs1 (stereo not given) | -33.1% (inactive) |
| CCC(=O)Nc1nnc(-c2ccco2)o1 | -23.7% (inactive) |
| Cn1c(OCc2cccnc2)nc2c1c(=O)n(Cc1ccc(Br)cc1)c(=O)n2C | 50.4% (active) |
| Cc1nn(C)c(C)c1S(=O)(=O)N1CCC(C(=O)NC2CCCCCC2)CC1 | 3.3% (inactive) |
| COc1ccc(-c2noc(CCC(=O)N3CCN(c4cc(C)ccc4C)CC3)n2)cc1 | 11.6% (inactive) |
| CCc1ccc(-c2nc(CN3CCCC(C(=O)NCCc4ccc(OC)c(OC)c4)C3)c(C)o2)cc1 (stereo not given) | 7% (inactive) |
| COc1ccc(-c2nc(CS(=O)CC(=O)NCc3ccco3)c(C)o2)cc1OC (stereo not given) | 2.9% (inactive) |
| CSc1nc2ccc(NS(=O)(=O)c3ccc(Cl)s3)cc2s1 | 55.3% (active) |
| Cn1c(CNC(=O)c2ccc(F)cc2)nc2ccccc21 | 0.8% (inactive) |
| O=C1c2oc3ccc(F)cc3c(=O)c2C(c2ccccc2)N1CC1CCCO1 (stereo not given) | -14.4% (inactive) |
| CC(C)=CC(=O)Nc1ccccc1C(N)=O | 3.7% (inactive) |
| CCc1nc(N2CCOCC2)c(C#N)c2c1CCCC2 | 7.3% (inactive) |
| c1ccc(-n2nnnc2Oc2cccc3cccnc23)cc1 | 19.3% (inactive) |
| CCOC(=O)c1cc(C)n(CCc2ccccc2)c1C | -7.6% (inactive) |
| CC(=O)Nc1cccc(NC(=O)CSc2nnc(Cc3cccn3C)n2-c2ccc(F)cc2)c1 | -6.9% (inactive) |
| Cc1ccc2c(CC(=O)NCc3ccco3)coc2c1C | 64.7% (active) |
| COc1ccc(Cn2c(C)ccc2C)cc1 | -2% (inactive) |
| COc1cc2c(cc1OC)C1Cc3ccc(OC)c(OC)c3CN1CC2 (stereo not given) | -10.2% (inactive) |
| O=C(NC1CCN(C(=O)Nc2ccccc2)CC1)C1CCCCC1 | -8.9% (inactive) |
| Cc1cccc(-c2nnc(-c3ccccc3)o2)c1 | -3.9% (inactive) |

| Compound | cytotoxicity |
| --- | --- |
| CCOc1ccc(NC(=O)CN2C(=O)COc3ccc(Cl)cc32)cc1 | -2% (inactive) |
| Cc1ccc(CNC(=O)c2cc3c(=O)n4ccccc4nc3n(Cc3ccco3)c2=N)cc1 | 104% (active) |
| CSc1ccccc1NC(=O)c1cnc2scc(C)n2c1=O | -4.8% (inactive) |
| COc1ccc(C(=O)c2sc(NC(C)C)nc2N)cc1OC | -6.1% (inactive) |
| Cc1ccc(NS(=O)(=O)c2cccc(C(=O)Nc3cc(C)on3)c2)cc1 | -4.8% (inactive) |
| Cc1cccc(Nc2nc(-c3ccccn3)cs2)n1 | 0.3% (inactive) |
| CCc1nnc(NC(=O)CSc2nnc(-c3ccccc3O)n2-c2ccc(C)cc2)s1 | -7.9% (inactive) |
| CC(C)Cn1c(=O)c(C(=O)Nc2cnccn2)c(O)c2ccccc21 | 29.3% (inactive) |
| CCCNC(=O)NC(=O)COC(=O)c1ccc(OC)c(S(=O)(=O)N2CCCc3ccccc32)c1 | 0.1% (inactive) |
| O=c1c(-c2ccccc2)coc2c(CN3CCCC3)c(O)ccc12 | 5.3% (inactive) |
| COc1cc(S(=O)(=O)N(Cc2cccnc2)Cc2ccco2)ccc1-n1cnnn1 | -4.3% (inactive) |
| O=C(c1ccco1)N1CCN(C(c2ccccc2)c2nnnn2Cc2cccs2)CC1 (stereo not given) | 7.3% (inactive) |
| CSCc1nnc(NC(=O)c2ccc(S(=O)(=O)N(CC(C)C)CC(C)C)cc2)o1 | 62.4% (active) |
| CCOC(=O)C1=C(C)NC(=O)NC1c1ccc(OC)c(Cl)c1 (stereo not given) | -1.8% (inactive) |
| O=C(Nc1ccon1)c1cccc(S(=O)(=O)N2CCCC2)c1 | -18.1% (inactive) |
| CSc1cccc(-n2cc(-c3ccc4c(c3)OCO4)[nH]c2=O)c1 | 52.8% (active) |
| COc1ccccc1C(=O)Nc1nnc(-c2ccc(F)cc2)o1 | 4.1% (inactive) |
| CC(C)COC(=O)C(C#N)c1nc2ccccc2nc1N1CCN(Cc2ccccc2)CC1 (stereo not given) | -14% (inactive) |
| COc1ccc(CCC(=O)NCc2ccco2)cc1 | -5.5% (inactive) |
| CCC(=O)N=c1sc2c(OC)ccc(OC)c2n1C | 1.2% (inactive) |
